Several values for one entry are separate records, joined by “and”; a condition that tells them apart may be missing. Identical values can stand only once. For part of these data: Potency and affinity values are given separately. Activity calls are given as the source filed them.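 How the source made its calls, unless noted: active means compounds killing one labelled cell type while sparing the other, by normalised counts and ratio limits, not self-fluorescent; inactive means the rest.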
How the values were obtained:
[1] = differential killing of epithelial or mesenchymal cells, primary screen, imaging, PC-3E GFP, TEM4-18 mCherry, co-culture (AID 1345086); conditions: imaging cell counts, at 1 µM; for red/green cell ratio (normalised): actives lie on both sides, counts scaled to control wells, 1 = unselective;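 on all read-outs here: cells exposed to compound for 72 h before imaging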;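 on red/green cell ratio (normalised): normalised mesenchymal count divided by normalised epithelial count so high means epithelial killing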
[2] = sensitizers of A549 cells to miR-34 induction, primary screen, imaging, A549 dox-inducible miR-34, nuclei and caspase counts (AID 1347080;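 active means compounds whose cell count with miR-34 switched on is under 0.7 times the count with it off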); conditions: A549 miR-34 inducible, Hoechst nuclei count, 48 h
[3] = molecular target: NAD(+) hydrolase SARM1 (Homo sapiens) (UniProt Q6SZW1); assay: SARM1 TIR NADase inhibitors, cell lysate, NAD-Glo luminescence (AID 1508614;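 active means compound whose remaining NAD level is above about 45 nM, limit read from the data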); conditions: SAM-TIR HEK293T lysate NADase, at 1 µM, stronger effect = higher value
Chain of NAD(+) hydrolase SARM1 (Homo sapiens) (Q6SZW1 whole entry, looked up): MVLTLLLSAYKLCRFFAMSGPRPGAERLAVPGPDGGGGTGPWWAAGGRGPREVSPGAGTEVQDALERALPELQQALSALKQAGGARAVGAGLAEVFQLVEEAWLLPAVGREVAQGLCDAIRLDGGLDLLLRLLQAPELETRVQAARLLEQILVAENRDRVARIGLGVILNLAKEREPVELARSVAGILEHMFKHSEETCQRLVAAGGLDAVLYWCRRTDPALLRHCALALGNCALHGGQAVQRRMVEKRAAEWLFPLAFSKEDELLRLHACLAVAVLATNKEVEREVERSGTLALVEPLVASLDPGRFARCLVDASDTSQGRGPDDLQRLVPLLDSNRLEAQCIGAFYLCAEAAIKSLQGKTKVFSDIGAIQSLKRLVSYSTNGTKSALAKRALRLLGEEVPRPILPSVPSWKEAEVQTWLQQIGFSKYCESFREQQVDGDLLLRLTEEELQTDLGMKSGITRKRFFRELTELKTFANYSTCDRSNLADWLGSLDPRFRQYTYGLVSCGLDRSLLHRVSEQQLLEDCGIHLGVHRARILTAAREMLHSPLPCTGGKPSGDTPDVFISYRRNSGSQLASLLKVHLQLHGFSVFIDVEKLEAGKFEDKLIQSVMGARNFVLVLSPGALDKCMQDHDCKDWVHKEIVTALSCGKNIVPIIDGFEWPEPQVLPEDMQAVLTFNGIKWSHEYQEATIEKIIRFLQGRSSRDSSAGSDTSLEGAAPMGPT

[4] = polyglutamine-triggered caspase-3 activation inhibitors, cell-based (AID 1583); conditions: polyglutamine-induced caspase-3 activation, cell assay; stronger effect = higher value;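 tested at 10 µM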
[5] = suppressors of polyQ aggregation in yeast, 75Q-TubU reporter (AID 1593); conditions: Yeast 75Q polyglutamine aggregation reporter
[6] = rescue of polyQ-huntingtin neuronal dysfunction in worms, whole organism, C. elegans mechanosensory neurons, N-terminal huntingtin (AID 1599); conditions: touch response, stronger effect = higher value
[7] = inhibitors of mitochondrial cytochrome c release, biochemical, purified mitochondria (AID 1603); conditions: stronger effect = lower value;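 further: mouse liver mitochondria challenged with calcium chloride; signal normalized to the plate average as 100%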
[8] = inhibitors of polyQ protein aggregation (AID 1604); conditions: polyglutamine-induced protein aggregation inhibition assay; stronger effect = higher value; tested at 2.5 µM
[9] = enhancers of glutamate uptake in motor neurons, MN-1 cell line (AID 1612); conditions: MN-1 motor neuron cells, stronger effect = higher value;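 further: tested at 1 µM final; 0% = mean of DMSO vehicle wells on each plate; positive means more glutamate uptake than control and negative means less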
[10] = reducers of polyQ inclusions in PC12 cells, cell-based, NGF-treated PC12, GFPQ80 (AID 1614); conditions: PC12 NGF-treated GFP-polyQ80 inclusion reduction;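 further: lower means fewer inclusions and 0 means no inclusions at all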
[11] = suppressors of polyglutamine aggregation in yeast, 75Q-TubH (AID 1616); conditions: S. cerevisiae 75Q-TubH polyglutamine aggregation suppression; stronger effect = higher value
[12] = liver-stage malaria parasite growth inhibition, primary screen, cell-based, HepG2, luciferase luminescence, HepG2 viability (AID 624349; in the data active means parasite load remaining mostly below about 12%, no sharp cut-off; inactive means mostly above about 10%;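 further: 100% = mean of DMSO negative control wells on the same plate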); conditions: P. berghei liver stage in HepG2, luciferase luminescence, concentration not given here; parasite load remaining: stronger effect = lower value; viability: measured here: HepG2 viability without parasites
[13] = molecular target: Mitogen-activated protein kinase 7 (Homo sapiens) (UniProt Q13164); assay: ERK5 transactivation activators in reporter cells, primary screen, cell-based, HTS (AID 1508626;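 active means luciferase signal above three times the same-plate solvent-only control wells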;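 further: luciferase driven by Gal4-ERK5 fusion binding five Gal4 sites before minimal TATA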); conditions: HeLa Gal4-ERK5 transactivation, 18 h, at 5 µM, stronger effect = higher value
Chain of Mitogen-activated protein kinase 7 (Homo sapiens) (Q13164 whole entry, looked up, the tested form may be a part): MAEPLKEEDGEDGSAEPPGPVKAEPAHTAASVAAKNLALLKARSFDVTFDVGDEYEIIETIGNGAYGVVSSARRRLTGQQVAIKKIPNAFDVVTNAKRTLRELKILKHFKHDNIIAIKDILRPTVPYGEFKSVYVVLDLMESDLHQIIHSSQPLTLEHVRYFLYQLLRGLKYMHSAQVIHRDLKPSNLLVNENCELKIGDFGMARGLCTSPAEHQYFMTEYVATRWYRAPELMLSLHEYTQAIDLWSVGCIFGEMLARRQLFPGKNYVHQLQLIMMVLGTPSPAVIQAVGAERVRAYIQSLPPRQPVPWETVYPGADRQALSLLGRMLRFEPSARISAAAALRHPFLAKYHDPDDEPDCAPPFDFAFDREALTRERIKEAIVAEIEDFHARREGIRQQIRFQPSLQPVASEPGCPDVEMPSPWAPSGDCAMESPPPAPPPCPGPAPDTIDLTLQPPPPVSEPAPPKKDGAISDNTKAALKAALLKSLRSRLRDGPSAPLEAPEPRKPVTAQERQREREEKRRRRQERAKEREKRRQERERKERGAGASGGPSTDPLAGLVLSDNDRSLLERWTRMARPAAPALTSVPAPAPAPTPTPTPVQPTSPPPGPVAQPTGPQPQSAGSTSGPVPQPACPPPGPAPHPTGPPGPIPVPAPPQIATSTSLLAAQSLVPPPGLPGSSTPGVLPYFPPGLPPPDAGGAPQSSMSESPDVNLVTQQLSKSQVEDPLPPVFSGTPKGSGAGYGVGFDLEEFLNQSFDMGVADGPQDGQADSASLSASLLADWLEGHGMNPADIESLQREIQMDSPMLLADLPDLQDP

[14] = system: Hepatitis C virus NS3 helicase; assay: HCV NS3 helicase inhibitors, primary screen, biochemical, fluorescence polarization, LOPAC1280 library (AID 687035; in the data active means inhibition above about 37%); conditions: Purified HCV NS3 helicase, Cy5-dT15 ssDNA binding fluorescence polarization; stronger effect = higher value; concentration not given here
[15] = Cy5 fluorescence quenching or enhancement artefacts, artefact control for HCV NS3 helicase inhibitor project, biochemical, LOPAC1280 (AID 687037; call rule not given here); conditions: Cy5-DNA-NS3h complex fluorescence interference counterscreen
[16] = measured here: epithelial PC-3E GFP cell survival
[17] = measured here: mesenchymal TEM4-18 mCherry cell survival
[18] = stronger effect = lower value, cell number ratio, induced over uninduced
[19] = measured here: relative caspase fold change +Dox/-Dox
[20] = measured here: total cells with miR-34 induction, stronger effect = lower value
[21] = measured here: total cells without miR-34 induction

Cc1nccnc1N1CCCCC1
red/green cell ratio (normalised) [1]: 1.12 (inactive) | normalised cell number [1, 16]: 0.93 | normalised cell number [1, 17]: 1.04 | fold change [2, 18]: 0.964 (inactive) | fold change [2, 19]: 0.767 | cell count [2, 20]: 9440 | cell count [2, 21]: 9790 | remaining NAD [3]: 10 nM (inactive)

Cc1c(C)c2c(c(C)c1O)CCC(C)(CCCC(C)CCCC(C)CCCC(C)C)O2 (configuration not stated)
inhibition [4]: 25.1% | score [5]: -0.94 | rescue above control [6]: -0.91 | cytochrome c release ratio [7]: 1.24 | inhibition of aggregation [8]: 78.9% | glutamate uptake change [9]: -4.89% | inclusion score [10]: 2 | aggregation suppression score [11]: 0.219 | parasite load remaining [12]: 67.5% (inactive) | viability [12]: 90.7% | red/green cell ratio (normalised) [1]: 1.01 (inactive) | normalised cell number [1, 16]: 0.82 | normalised cell number [1, 17]: 0.83 | fold change [2, 18]: 0.899 (inactive) | fold change [2, 19]: 1.09 | cell count [2, 20]: 10700 | cell count [2, 21]: 11900 | luciferase signal [13]: 44 AU (inactive)

O=C(O)CC(O)(CC(=O)O)C(=O)O
parasite load remaining [12]: 61.3% (inactive) | viability [12]: 186% | red/green cell ratio (normalised) [1]: 1 (inactive) | normalised cell number [1, 16]: 1.06 | normalised cell number [1, 17]: 1.06 | fold change [2, 18]: 0.829 (inactive) | fold change [2, 19]: 6.46 | cell count [2, 20]: 11100 | cell count [2, 21]: 13400 | remaining NAD [3]: 10 nM (inactive) | luciferase signal [13]: 52 AU (inactive)

CO/N=C(/C(=O)N[C@@H]1C(=O)N2C(C(=O)O)=C(COC(C)=O)CS[C@H]12)c1csc(N)n1
inhibition [4]: 6.49% | score [5]: 1.38 | rescue above control [6]: 2.83 | cytochrome c release ratio [7]: 1.43 | inhibition of aggregation [8]: 86.2% | glutamate uptake change [9]: -17.6% | inclusion score [10]: 2 | aggregation suppression score [11]: 1.39 | parasite load remaining [12]: 84.7% (inactive) and 61.2% (inactive) | viability [12]: 73.5% and 100% | inhibition [14]: 6% (inactive) | fluorescence ratio (interference) [15]: 1 (inactive) | red/green cell ratio (normalised) [1]: 1.18 (inactive) | normalised cell number [1, 16]: 1.15 | normalised cell number [1, 17]: 1.35 | fold change [2, 18]: 0.913 (inactive) | fold change [2, 19]: 1.26 | cell count [2, 20]: 11200 | cell count [2, 21]: 12300

FC(F)(F)COCC(F)(F)F
parasite load remaining [12]: 45.8% (inactive) | viability [12]: 107% | red/green cell ratio (normalised) [1]: 0.7 (inactive) | normalised cell number [1, 16]: 1.25 | normalised cell number [1, 17]: 0.88 | fold change [2, 18]: 0.879 (inactive) | fold change [2, 19]: 0.825 | cell count [2, 20]: 10400 | cell count [2, 21]: 11900 | remaining NAD [3]: 10 nM (inactive) | luciferase signal [13]: 60 AU (inactive)

OCc1ccccc1
red/green cell ratio (normalised) [1]: 0.94 (inactive) | normalised cell number [1, 16]: 1.12 | normalised cell number [1, 17]: 1.05 | fold change [2, 18]: 0.891 (inactive) | fold change [2, 19]: 0.934 | cell count [2, 20]: 8280 | cell count [2, 21]: 9290 | remaining NAD [3]: 10 nM (inactive)

CCOC(=O)Nc1nc2ccccc2[nH]1
parasite load remaining [12]: 62.9% (inactive) | viability [12]: 103% | red/green cell ratio (normalised) [1]: 1.08 (inactive) | normalised cell number [1, 16]: 0.9 | normalised cell number [1, 17]: 0.97 | fold change [2, 18]: 0.84 (inactive) | fold change [2, 19]: 2.72 | cell count [2, 20]: 8540 | cell count [2, 21]: 10200 | remaining NAD [3]: 10 nM (inactive) | luciferase signal [13]: 88 AU (inactive)

CCC1(C)OC(=O)N(C)C1=O (configuration not stated)
red/green cell ratio (normalised) [1]: 0.84 (inactive) | normalised cell number [1, 16]: 1.08 | normalised cell number [1, 17]: 0.91 | fold change [2, 18]: 0.92 (inactive) | fold change [2, 19]: 0.865 | cell count [2, 20]: 7860 | cell count [2, 21]: 8540 | remaining NAD [3]: 10 nM (inactive) | luciferase signal [13]: 16 AU (inactive)

OC[C@H]1O[C@H](O[C@]2(CCl)O[C@H](CCl)[C@@H](O)[C@@H]2O)[C@H](O)[C@@H](O)[C@H]1Cl
parasite load remaining [12]: 60.8% (inactive) | viability [12]: 98.6% | red/green cell ratio (normalised) [1]: 0.96 (inactive) | normalised cell number [1, 16]: 1.1 | normalised cell number [1, 17]: 1.05 | fold change [2, 18]: 0.909 (inactive) | fold change [2, 19]: 4.93 | cell count [2, 20]: 12300 | cell count [2, 21]: 13500 | remaining NAD [3]: 10 nM (inactive) | luciferase signal [13]: 68 AU (inactive)

C[N+](C)(C)C[C@H](O)CC(=O)[O-]
parasite load remaining [12]: 53.1% (inactive) | viability [12]: 99.7% | red/green cell ratio (normalised) [1]: 1.04 (inactive) | normalised cell number [1, 16]: 0.94 | normalised cell number [1, 17]: 0.98 | fold change [2, 18]: 0.867 (inactive) | fold change [2, 19]: 4.08 | cell count [2, 20]: 11500 | cell count [2, 21]: 13200 | remaining NAD [3]: 10 nM (inactive) | luciferase signal [13]: 32 AU (inactive)

CN(C)[C@@H]1C(=O)C(C(=O)NCN2CCCC2)=C(O)[C@@]2(O)C(=O)C3=C(O)c4c(O)cccc4[C@@](C)(O)[C@H]3C[C@@H]12
parasite load remaining [12]: 26.9% (inactive) | viability [12]: 99.8% | red/green cell ratio (normalised) [1]: 0.9 (inactive) | normalised cell number [1, 16]: 1.09 | normalised cell number [1, 17]: 0.97 | fold change [2, 18]: 0.855 (inactive) | fold change [2, 19]: 4.3 | cell count [2, 20]: 11700 | cell count [2, 21]: 13600 | remaining NAD [3]: 10 nM (inactive) | luciferase signal [13]: 112 AU (inactive)

CO[C@@H]1[C@@H](O[C@@H]2O[C@H](C)[C@@H](O[C@H]3C[C@@](C)(O)[C@H](O)[C@H](C)O3)[C@H](N(C)C)[C@H]2O)[C@@H](CC=O)C[C@@H](C)[C@@H](O[C@H]2CC[C@H](N(C)C)[C@@H](C)O2)/C=C/C=C/C[C@H](C)OC(=O)C[C@H]1O
inhibition [4]: 7.63% | score [5]: 1.61 | rescue above control [6]: 24.9 | cytochrome c release ratio [7]: 1.41 | inhibition of aggregation [8]: 50.8% | glutamate uptake change [9]: -5.09% | inclusion score [10]: 2 | aggregation suppression score [11]: 1.01 | parasite load remaining [12]: 143% (inactive) and 69.7% (inactive) | viability [12]: 83.9% and 197% | red/green cell ratio (normalised) [1]: 0.86 (inactive) | normalised cell number [1, 16]: 1.23 | normalised cell number [1, 17]: 1.05 | fold change [2, 18]: 0.795 (inactive) | fold change [2, 19]: 4.68 | cell count [2, 20]: 10300 | cell count [2, 21]: 12900

CCCC(=O)O[C@]1(C(=O)CO)CCC2[C@@H]3CCC4=CC(=O)CC[C@]4(C)C3[C@@H](O)C[C@@]21C (some centres not stated)
inhibition [4]: -18.1% | score [5]: 1.15 | rescue above control [6]: -7.82 | cytochrome c release ratio [7]: 1.03 | inhibition of aggregation [8]: 77.8% | glutamate uptake change [9]: 33.4% | inclusion score [10]: 2 | aggregation suppression score [11]: 1.38 | parasite load remaining [12]: 170% (inactive) and 68.7% (inactive) | viability [12]: 85% and 121% | red/green cell ratio (normalised) [1]: 1.26 (inactive) | normalised cell number [1, 16]: 1.07 | normalised cell number [1, 17]: 1.34 | fold change [2, 18]: 0.953 (inactive) | fold change [2, 19]: 2.16 | cell count [2, 20]: 7610 | cell count [2, 21]: 7980

— PubChem BioAssay
